Calls of active or inactive are those of the source. Unless noted, how the calls were made is not given here.
How the values were obtained:
[1] = compound effects on lung adenocarcinoma cell viability – A549, calcein-AM fluorescence, 48 h, basal, profiling panel (AID 1162); conditions: higher = more signal; further: test concentration not given here
[2] = compound effects on differentiated 3T3-L1 adipocyte viability – cell-based, 3T3-L1 adipocytes, calcein-AM fluorescence, 48 h, basal, profiling panel (AID 1163); conditions: 3T3-L1 adipocytes viability, higher = more signal; further: test concentration not given here
[3] = compound effects on hepatocellular carcinoma cell viability – HepG2, calcein-AM fluorescence, 48 h, basal, profiling panel (AID 1164); conditions: higher = more signal; further: test concentration not given here
[4] = compound effects on multiple myeloma cell viability – MM1S, calcein-AM fluorescence, 48 h, basal, profiling panel (AID 1165); conditions: higher = more signal; further: test concentration not given here
[5] = calcein-AM signal in unstimulated myeloma cells – cell-based, calcein-AM fluorescence, 48 h, PK04 Diversity Set, profiling panel (AID 1166); conditions: RPMI8226 myeloma viability, higher = more signal;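 further: cells grown under basal conditions without added stimulus; test concentration not given here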
[6] = JC-1 mitochondrial signal, unstimulated HepG2 cells – cell-based, JC-1 fluorescence, 24 h, 100 nL compound, profiling panel (AID 1167); conditions: HepG2 mitochondrial potential, higher = more signal; further: test concentration not given here
[7] = JC-1 mitochondrial signal, unstimulated adipocytes – cell-based, JC-1 fluorescence, 3T3-L1 adipocytes, 24 h, 100 nL compound, profiling panel (AID 1168); conditions: JC-1 mitochondrial fluorescence, higher = more signal, called active from +8 up or from −8 down; further: test concentration not given here
[8] = JC-1 mitochondrial signal, unstimulated myeloma cells – cell-based, JC-1 fluorescence, RPMI8226, 24 h, 100 nL compound, profiling panel (AID 1169); conditions: JC-1 mitochondrial potential fluorescence, higher = more signal; further: test concentration not given here
[9] = JC-1 mitochondrial signal, unstimulated MM1S myeloma – cell-based, JC-1 fluorescence, 24 h, 100 nL compound, profiling panel (AID 1170); conditions: MM1S mitochondrial potential, higher = more signal; further: test concentration not given here
[10] = resazurin metabolic signal in A549 cells – cell-based, resazurin fluorescence, 24 h, PK04 Diversity Set, profiling panel (AID 1171); conditions: A549 viability, higher = more signal, called active from +8 up or from −8 down; further: test concentration not given here
[11] = resazurin metabolic signal in HepG2 cells – cell-based, resazurin fluorescence, 24 h, PK04 Diversity Set, profiling panel (AID 1172); conditions: HepG2 viability, higher = more signal; further: test concentration not given here
[12] = budding yeast growth changes without added modifier – OD600, strain BY4716, 24 h, basal condition, primary screen (AID 1173); conditions: S. cerevisiae BY4716 growth, OD600, 24 h; higher = more signal, called active from +8 up or from −8 down
[13] = viability profiling in MM1S myeloma cells – cell-based, resazurin fluorescence, basal, 24 h, PK04 Diversity Set, profiling panel (AID 1174); conditions: higher = more signal, called active from +8 up or from −8 down; further: test concentration not given here
[14] = molecular target: Dihydroorotate dehydrogenase (quinone), mitochondrial (Plasmodium falciparum (isolate 3D7)) (UniProt Q08210); test: inhibition of P. falciparum DHODH – biochemical, C-terminal His tag, absorbance 600 nm, primary screen (AID 1175); conditions: PfDHODH enzyme, DCIP absorbance 600 nm; higher = more signal, called active from +8 up or from −8 down;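 further: recombinant parasite enzyme with a five histidine tag at its C terminus; test concentration not given here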
[15] = inhibition of PAO1 biofilm formation – strain PAO1, LB-PBS medium, absorbance 600 nm, primary screen (AID 1176); further: test concentration not given here; conditions: P. aeruginosa PAO1 growth/biofilm, A600, 12 h; higher = more signal
[16] = growth modulation of vineyard yeast isolate – strain RM11-1a, OD600, basal, 24 h, primary screen (AID 1177);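 further: cultures grown under basal conditions with no added stressor; test concentration not given here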; conditions: S. cerevisiae RM11-1a growth, OD600, 24 h; higher = more signal, called active from +8 up or from −8 down
[17] = growth of efflux-deficient E. coli DRC39 – strain DRC39, OD650, 24 h, E. coli filamentation inducers, primary screen (AID 1178);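 further: growth measured as culture turbidity by optical density at 650 nm; test concentration not given here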; conditions: E. coli DRC39 acrAB, higher = more signal, called active from +8 up or from −8 down
[18] = growth of efflux-deficient E. coli DRC39 – strain DRC39, OD650, 48 h, E. coli filamentation inducers, primary screen (AID 1179);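 further: screen aims at cell division blockers that make cells filament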; conditions: E. coli DRC39 delta-acrAB growth, higher = more signal, called active from +8 up or from −8 down
[19] = viability profiling in RPMI8226 myeloma cells – cell-based, resazurin fluorescence, basal, 24 h, PK04 Diversity Set, profiling panel (AID 1180); conditions: higher = more signal;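 further: RPMI8826 multiple myeloma cell line at 5000 cells per well; test concentration not given here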
[20] = molecular target: E3 ubiquitin-protein ligase XIAP (Homo sapiens) (UniProt P98170); test: small molecules binding XIAP protein – biophysical, small-molecule microarray, fluorescence 635 nm, primary screen (AID 1181); conditions: higher = more signal;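 further: score merges 667 nm emission and signal to noise over triplicate slides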
E3 ubiquitin-protein ligase XIAP (Homo sapiens), sequence (P98170 whole entry, looked up): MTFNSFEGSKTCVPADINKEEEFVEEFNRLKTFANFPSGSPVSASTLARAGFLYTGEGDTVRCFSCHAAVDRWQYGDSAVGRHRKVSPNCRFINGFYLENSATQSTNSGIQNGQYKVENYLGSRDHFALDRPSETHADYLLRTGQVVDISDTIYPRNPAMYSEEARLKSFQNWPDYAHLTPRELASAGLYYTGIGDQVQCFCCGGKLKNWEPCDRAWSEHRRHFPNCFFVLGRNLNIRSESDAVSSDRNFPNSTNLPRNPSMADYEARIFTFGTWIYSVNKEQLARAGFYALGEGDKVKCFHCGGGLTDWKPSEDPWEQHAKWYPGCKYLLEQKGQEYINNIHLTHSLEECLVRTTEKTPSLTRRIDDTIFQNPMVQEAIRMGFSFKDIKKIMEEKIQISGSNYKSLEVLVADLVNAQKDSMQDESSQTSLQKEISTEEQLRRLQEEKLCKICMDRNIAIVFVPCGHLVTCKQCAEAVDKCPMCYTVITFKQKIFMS

Dihydroorotate dehydrogenase (quinone), mitochondrial (Plasmodium falciparum (isolate 3D7)), sequence (Q08210 whole entry, looked up): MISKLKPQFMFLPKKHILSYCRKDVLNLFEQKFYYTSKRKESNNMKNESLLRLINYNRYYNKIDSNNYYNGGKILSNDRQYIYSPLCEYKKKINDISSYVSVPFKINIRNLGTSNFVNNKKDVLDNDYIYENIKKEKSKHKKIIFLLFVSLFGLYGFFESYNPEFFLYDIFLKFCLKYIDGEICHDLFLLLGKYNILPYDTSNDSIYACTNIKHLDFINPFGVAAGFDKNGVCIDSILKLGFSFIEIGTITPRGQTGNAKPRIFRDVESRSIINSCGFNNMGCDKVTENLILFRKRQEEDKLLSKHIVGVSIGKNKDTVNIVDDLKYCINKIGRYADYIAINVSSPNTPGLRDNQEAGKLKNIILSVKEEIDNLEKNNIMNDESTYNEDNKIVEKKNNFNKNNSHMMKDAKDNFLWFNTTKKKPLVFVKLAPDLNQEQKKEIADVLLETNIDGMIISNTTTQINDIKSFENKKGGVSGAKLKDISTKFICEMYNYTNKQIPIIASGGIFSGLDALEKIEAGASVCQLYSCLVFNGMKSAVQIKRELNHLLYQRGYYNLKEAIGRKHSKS

Row | SMILES | z-score [1] | z-score [2] | z-score [3] | z-score [4] | z-score [5] | z-score [6] | z-score [7] | z-score [8] | z-score [9] | z-score [10] | z-score [11] | z-score [12] | z-score [13] | composite z-score [14] | z-score [15] | z-score [16] | z-score [17] | z-score [18] | z-score [19] | composite z-score [20]
1 | CN(C)CCCC[C@@H]1NC(=O)[C@H]2C[C@@H](C(=O)NCCCCCCNC(=O)CS)[C@@H](c3ccc(O)cc3)N2C1=O | -0.877 | 0.0215 | -1.35 | -0.245 | -1.02 | -1.45 | -0.715 (inactive) | 0.683 | 0.441 | -0.415 (inactive) | 0.183 | -0.213 (inactive) | -0.614 (inactive) | -0.368 (inactive) | 0.022 (inactive) | -0.48 (inactive) | 0.0961 (inactive) | -0.509 (inactive) | -0.892 | -0.0749
2 | O=C(C=C(CC(O)c1cccc(Cl)c1)OCCF)OCCF (stereo not given) | 0.595 | 0.642 | 0.989 | 0.947 | -0.667 | 0.586 | 0.869 (inactive) | 0.0309 | -0.273 | 0.135 (inactive) | -0.0453 | -1.47 (inactive) | 0.0592 (inactive) | -2.48 (inactive) | -0.777 (inactive) | -1.33 (inactive) | -0.0441 (inactive) | 1.04 (inactive) | 0.335 | 0.237
3 | C=CC[C@]1(C(=O)N2CCOCC2)N=C(c2ccc(OCCCO)cc2)O[C@H]1c1ccccc1CN=[N+]=[N-] | 0.762 | 0.399 | 1.65 | -0.0728 | -1.62 | 1.48 | 0.114 (inactive) | -0.977 | -0.508 | -0.119 (inactive) | -0.744 | -0.33 (inactive) | -0.574 (inactive) | 0.155 (inactive) | -0.497 (inactive) | 0.301 (inactive) | -0.186 (inactive) | 0.0726 (inactive) | -1.03 | 0.208
4 | CC(C)c1ccc(NN2C(C(O)c3cccs3)C=CC3C(=O)N(c4ccccc4)C(=O)C32)cc1 (stereo not given) | -0.869 | -0.986 | -0.245 | -0.639 | -0.476 | -2.91 | -1.73 (inactive) | 0.183 | 0.491 | -0.28 (inactive) | -1.75 | -2.27 (inactive) | -1.73 (inactive) | 0.355 (inactive) | 0.835 (inactive) | 0.883 (inactive) | -0.649 (inactive) | -0.73 (inactive) | -1.14 | 0.44
5 | C=CCOC(=O)[C@H]1[C@@H]2C(=O)O[C@@H](c3ccccc3)[C@@H](c3ccccc3)N2[C@@H](c2ccc(OCCOC(=O)[C@H]3C[C@H]4C(=O)N[C@@H](CCCCN(C)C)C(=O)N4[C@H]3c3ccc(O)cc3)cc2)[C@]12C(=O)Nc1ccccc12 | -0.514 | 1.04 | -0.434 | -1.54 | -0.0817 | -1.63 | 0.665 (inactive) | -0.838 | -0.391 | 0.232 (inactive) | 0.569 | -2.35 (inactive) | 0.95 (inactive) | 0.279 (inactive) | -0.723 (inactive) | 0.719 (inactive) | 0.172 (inactive) | -0.739 (inactive) | 0.828 | 0.0425
6 | CCCCC(=C=CC[C@H](O)c1cccc(OCCO)c1)C[C@H](O)COCc1ccccc1 | 0.803 | 0.403 | 0.0132 | -1.06 | -0.63 | 0.214 | 0.254 (inactive) | 0.746 | -0.378 | 1.4 (inactive) | 1.38 | -0.919 (inactive) | 0.202 (inactive) | -1.06 (inactive) | 0.342 (inactive) | 0.178 (inactive) | 0.525 (inactive) | 0.122 (inactive) | 0.774 | -0.165
7 | CCOC(=O)C[C@H]1[C@H](OC(=O)c2ccc(C(=O)c3ccccc3)cc2)[C@@H](NC(=O)C2CCCCC2)c2cc(OCCCO)ccc2N1C(=O)Cc1ccc(OC)cc1 | 0.273 | 0.628 | 0.918 | -0.4 | -0.631 | 1.06 | -0.76 (inactive) | 0.368 | -0.812 | -0.0859 (inactive) | -0.531 | -0.741 (inactive) | -0.28 (inactive) | -0.085 (inactive) | -0.346 (inactive) | -0.0363 (inactive) | -0.29 (inactive) | 0.162 (inactive) | -0.353 | -0.141
8 | COc1cc(NN2C(C(O)c3ccc(I)cc3)C=CC3C(=O)N(C)C(=O)C32)cc(OC)c1OC (stereo not given) | -0.0595 | 0.459 | 0.196 | -0.07 | 0.24 | -0.461 | 0.0122 (inactive) | -0.335 | -0.311 | -1.42 (inactive) | -1.7 | 0.643 (inactive) | -0.297 (inactive) | -0.698 (inactive) | 1.08 (inactive) | -0.377 (inactive) | 0.168 (inactive) | -0.413 (inactive) | -0.786 | 0.346

Reference: PubChem BioAssay
